We go through 13 compounds from PubChem BioAssay.

The nature of assay [1]: resazurin metabolic signal in HepG2 cells – cell-based, resazurin fluorescence, 24 h, PK04 Diversity Set, profiling panel (AID 1172). Further: test concentration not given here. Particulars: HepG2 viability, higher = more signal.
Assay [2] can be described thus: budding yeast growth changes without added modifier – OD600, strain BY4716, 24 h, basal condition, primary screen (AID 1173). Particulars: S. cerevisiae BY4716 growth, OD600, 24 h; higher = more signal, called active from +8 up or from −8 down.
Assay [3] in a line: viability profiling in MM1S myeloma cells – cell-based, resazurin fluorescence, basal, 24 h, PK04 Diversity Set, profiling panel (AID 1174). Further: test concentration not given here. To be noted: higher = more signal, called active from +8 up or from −8 down.
Assay [4] addresses Dihydroorotate dehydrogenase (quinone), mitochondrial (Plasmodium falciparum (isolate 3D7)) (UniProt Q08210). Description: inhibition of P. falciparum DHODH – biochemical, C-terminal His tag, absorbance 600 nm, primary screen (AID 1175).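 Further: recombinant parasite enzyme with a five histidine tag at its C terminus; test concentration not given here.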 Particulars: PfDHODH enzyme, DCIP absorbance 600 nm; higher = more signal, called active from +8 up or from −8 down.
Assay [5] in a line: inhibition of PAO1 biofilm formation – strain PAO1, LB-PBS medium, absorbance 600 nm, primary screen (AID 1176). Further: test concentration not given here. To be noted: P. aeruginosa PAO1 growth/biofilm, A600, 12 h; higher = more signal.
Assay [6] can be described thus: growth modulation of vineyard yeast isolate – strain RM11-1a, OD600, basal, 24 h, primary screen (AID 1177).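 Further: cultures grown under basal conditions with no added stressor; test concentration not given here.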 Particulars: S. cerevisiae RM11-1a growth, OD600, 24 h; higher = more signal, called active from +8 up or from −8 down.
A short description of assay [7]: growth of efflux-deficient E. coli DRC39 – strain DRC39, OD650, 24 h, E. coli filamentation inducers, primary screen (AID 1178).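 Further: growth measured as culture turbidity by optical density at 650 nm; test concentration not given here.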 Particulars: E. coli DRC39 acrAB, higher = more signal, called active from +8 up or from −8 down.
The nature of assay [8]: growth of efflux-deficient E. coli DRC39 – strain DRC39, OD650, 48 h, E. coli filamentation inducers, primary screen (AID 1179).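 Further: screen aims at cell division blockers that make cells filament.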 To be noted: E. coli DRC39 delta-acrAB growth, higher = more signal, called active from +8 up or from −8 down.
Assay [9] can be described thus: viability profiling in RPMI8226 myeloma cells – cell-based, resazurin fluorescence, basal, 24 h, PK04 Diversity Set, profiling panel (AID 1180).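 Further: RPMI8826 multiple myeloma cell line at 5000 cells per well; test concentration not given here.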 To be noted: higher = more signal.
Assay [10] has as its target E3 ubiquitin-protein ligase XIAP (Homo sapiens) (UniProt P98170). The experiment in a line: small molecules binding XIAP protein – biophysical, small-molecule microarray, fluorescence 635 nm, primary screen (AID 1181).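 Further: score merges 667 nm emission and signal to noise over triplicate slides.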 Particulars: higher = more signal.

Activity calls are given as the source filed them. Unless noted, how the calls were made is not given here.

Chain of Dihydroorotate dehydrogenase (quinone), mitochondrial (Plasmodium falciparum (isolate 3D7)) (Q08210 whole entry, looked up): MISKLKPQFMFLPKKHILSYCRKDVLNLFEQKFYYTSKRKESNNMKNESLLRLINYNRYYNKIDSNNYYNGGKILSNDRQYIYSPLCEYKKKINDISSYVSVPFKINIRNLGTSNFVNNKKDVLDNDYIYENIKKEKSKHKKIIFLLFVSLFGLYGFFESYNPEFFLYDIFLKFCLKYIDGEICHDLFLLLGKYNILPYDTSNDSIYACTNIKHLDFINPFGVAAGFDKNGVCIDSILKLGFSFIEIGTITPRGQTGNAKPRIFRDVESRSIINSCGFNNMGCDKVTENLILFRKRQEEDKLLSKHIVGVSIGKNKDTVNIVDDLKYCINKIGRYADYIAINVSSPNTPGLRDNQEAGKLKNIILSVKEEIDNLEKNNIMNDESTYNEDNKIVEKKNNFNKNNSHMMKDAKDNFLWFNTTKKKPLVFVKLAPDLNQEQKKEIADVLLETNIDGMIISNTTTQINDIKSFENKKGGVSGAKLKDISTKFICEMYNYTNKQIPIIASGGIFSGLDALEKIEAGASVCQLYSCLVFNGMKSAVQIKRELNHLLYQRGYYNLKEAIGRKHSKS
Chain of E3 ubiquitin-protein ligase XIAP (Homo sapiens) (P98170 whole entry, looked up): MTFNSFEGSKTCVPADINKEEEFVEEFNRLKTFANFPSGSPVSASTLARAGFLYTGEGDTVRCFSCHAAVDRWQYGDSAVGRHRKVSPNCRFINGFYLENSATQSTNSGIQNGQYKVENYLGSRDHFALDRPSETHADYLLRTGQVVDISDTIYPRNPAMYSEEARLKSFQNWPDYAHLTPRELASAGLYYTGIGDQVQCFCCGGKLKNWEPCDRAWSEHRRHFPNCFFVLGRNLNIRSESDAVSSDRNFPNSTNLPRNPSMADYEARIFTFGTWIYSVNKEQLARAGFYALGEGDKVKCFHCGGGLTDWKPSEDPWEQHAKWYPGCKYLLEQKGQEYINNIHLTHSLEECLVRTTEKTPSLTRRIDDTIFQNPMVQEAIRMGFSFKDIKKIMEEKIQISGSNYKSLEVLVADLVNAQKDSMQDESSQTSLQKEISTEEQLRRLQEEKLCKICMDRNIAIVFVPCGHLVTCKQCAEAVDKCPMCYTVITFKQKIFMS

As to `CCOC(=O)C[C@H]1[C@H](OC(=O)c2cc3ccccc3oc2=O)[C@@H](NC(=O)c2ccc3ccccc3c2)c2cc(OCCCO)ccc2N1C(=O)c1ccccc1`, the z-score in assay [1] was -0.438; in assay [2] it was -1.31 (inactive); in assay [3] it was -0.382 (inactive); in assay [5], -0.647 (inactive); in assay [6], -0.283 (inactive); in assay [7] it was -0.464 (inactive). For the same compound, the z-score is -1.03 (inactive) in assay [8] and -0.486 in [9]. The composite z-score is -2.91 (inactive) in assay [4] and 0.0871 in assay [10].
`COC(=O)c1c2oc(c1C(=O)OC)C(=O)N[C@H](Cc1ccccc1)Cn1nncc1C1(CCCCC1)NC(=O)N[C@H](CO)CC2`: the z-score in assay [1] is 1.09; in assay [2] it was 0.916 (inactive); in assay [3], 2.4 (inactive); in assay [5], 1.27 (inactive); in assay [6] it was 0.416 (inactive); in assay [7], 0.157 (inactive). In addition, the z-score in assay [8] was 0.402 (inactive); in assay [9], 2.19. The composite z-score in [4] is 0.112 (inactive); in assay [10] it was 0.0859.
As for `C=CCNC(=O)[C@@H]1[C@H]2C(=O)O[C@H](c3ccccc3)[C@H](c3ccccc3)N2[C@H](c2ccccc2OCCO)[C@@]12C(=O)N(C(=O)OCCOC)c1ccc(C#CCC(C(=O)OC)C(=O)OC)cc12`, the z-score is 0.865 in assay [1]; 2.2 (inactive) in assay [2]; -1.69 (inactive) in assay [3]; 3.54 (inactive) in assay [5]; 1.62 (inactive) in [6]; 0.275 (inactive) in [7]. The z-score is -0.418 (inactive) in assay [8] and -0.11 in assay [9]. Moreover, the composite z-score was -2.24 (inactive) in assay [4] and 0.666 in assay [10].
For the compound `NC(=O)NCC#Cc1ccc2c(c1)[C@]1(C(=O)N2)[C@H](C(=O)NC[C@H](O)c2ccccc2)[C@H]2C(=O)O[C@H](c3ccccc3)[C@H](c3ccccc3)N2[C@@H]1c1ccccc1OCCO`, the z-score was 0.217 in assay [1]; 0.328 (inactive) in assay [2]; 0.56 (inactive) in [3]; 1.08 (inactive) in [5]; 0.915 (inactive) in assay [6]; 1.01 (inactive) in assay [7]. Further, the z-score was 0.0227 (inactive) in assay [8] and 0.225 in assay [9]. In addition, the composite z-score was 0.833 (inactive) in assay [4] and 0.0864 in assay [10].
With `COC(=O)[C@@]1(Cc2ccc(OC)cc2)[C@H]2c3cc(C(=O)N4CCCC4)n(CCN4CCOCC4)c3C[C@H]2CN1C(=O)c1ccccc1`, the z-score is 0.142 in assay [1]; 0.642 (inactive) in [2]; -0.0281 (inactive) in assay [3]; 0.231 (inactive) in [5]; 0.48 (inactive) in assay [6]; 0.0378 (inactive) in [7]. In addition, the figures for the z-score in assay [8] and in assay [9] were 0.484 (inactive) and 0.639, respectively. Moreover, the composite z-score was -1.33 (inactive) in assay [4] and 0.0305 in assay [10].
For the compound `CCCC[C@@H]1C[C@H]1[C@@H](NC(=O)c1ccco1)c1ccccc1`, the z-score was 1.39 in assay [1]; -3.05 (inactive) in [2]; 0.757 (inactive) in assay [3]; -0.195 (inactive) in assay [5]; 0.586 (inactive) in assay [6]; -0.9 (inactive) in [7]. Besides, the z-score in assay [8] is -0.569 (inactive); in assay [9], 0.0092. In addition, the composite z-score was -1.19 (inactive) in assay [4] and 0.171 in assay [10].
Consider `C=C(COC)C(=O)CC[C@@H](OC(=O)c1ccccc1-c1ccccc1C(=O)O)c1ccc(CO)o1`, for which the z-score is -0.731 in [1]; -17.9 (active) in assay [2]; -0.0674 (inactive) in [3]; 0.85 (inactive) in [5]; -21.6 (active) in assay [6]; 0.163 (inactive) in [7]. Further, the results for the z-score in assay [8] and in assay [9] were -0.171 (inactive) and 0.62, respectively. Further, the composite z-score in [4] was -6.3 (inactive); in assay [10], 0.294.
For `CC1CC/C=C\[C@H]2OC34C=CCN(Cn5nnc6ccccc65)C(=O)[C@H]3N(CCCO)C(=O)[C@@H]4C2C(=O)O1` (stereo not given in full), the z-score was -0.0236 in [1]; 1.06 (inactive) in assay [2]; 0.502 (inactive) in assay [3]; -0.221 (inactive) in assay [5]; 0.801 (inactive) in [6]; 0.0706 (inactive) in assay [7]. In addition, the figures for the z-score in [8] and in assay [9] were -0.0371 (inactive) and 0.623, respectively. Besides, the composite z-score in [4] is 0.317 (inactive); in assay [10] it was 0.244.
Regarding `O=C1C2C=CC(C(O)C3CC=CCC3)N(n3cnnc3)C2C(=O)N1Cc1ccccc1` (stereo not given), the z-score is -0.854 in assay [1]; 0.0086 (inactive) in [2]; -1.16 (inactive) in assay [3]; 0.216 (inactive) in [5]; -0.363 (inactive) in assay [6]; -1.59 (inactive) in assay [7]. The z-score in assay [8] was -1.35 (inactive); in [9], -1.45. Moreover, the composite z-score in assay [4] was -0.071 (inactive); in assay [10], 0.38.
As for `COc1ccc([Si](C)(C)[C@H]2[C@H](CC(=O)N(CCO)Cc3ccccc3)O[C@@]3(C(=O)N(Cc4cccc(N5C(=O)c6cccc7cccc5c67)c4)c4ccccc43)[C@@H]2C)cc1`, the z-score in assay [1] is -0.101; in assay [2], 0.476 (inactive); in assay [3], -3.19 (inactive); in assay [5], 1.98 (inactive); in [6], 0.768 (inactive); in [7] it was 0.67 (inactive). Also, the z-score in assay [8] was 0.865 (inactive); in assay [9] it was -2.93. Besides, the composite z-score in assay [4] was -2.98 (inactive); in assay [10], 0.0564.
For the compound `C[N+](C)(C)CCCC[C@@H]1NC(=O)[C@@H]2C[C@H](C(=O)NCCCCCCNC(=O)CS)[C@H](c3cccc(OCCO)c3)N2C1=O`, the z-score in assay [1] is 0.0265; in assay [2], 0.159 (inactive); in [3], -0.0664 (inactive); in assay [5] it was -0.117 (inactive); in assay [6] it was -0.18 (inactive); in assay [7], 0.253 (inactive). Besides, the values for the z-score in [8] and in assay [9] were 0.832 (inactive) and 0.24, respectively. The composite z-score is 0.092 (inactive) in [4] and 0.131 in assay [10].
Turning to `C=CCOC(=O)[C@H]1[C@@H]2C(=O)O[C@@H](c3ccccc3)[C@@H](c3ccccc3)N2[C@@H](c2ccc(OCCOC(=O)[C@H]3C[C@H]4C(=O)N[C@@H](CCCC[N+](C)(C)C)C(=O)N4[C@H]3c3ccc(O)cc3)cc2)[C@]12C(=O)Nc1ccccc12`, the z-score was 0.767 in assay [1]; -2.24 (inactive) in assay [2]; 1.31 (inactive) in assay [3]; -0.723 (inactive) in assay [5]; 0.0539 (inactive) in assay [6]; 0.402 (inactive) in [7]. Besides, the z-score in [8] is 0.0612 (inactive); in [9], 1.21. For the same compound, the results for the composite z-score in [4] and in assay [10] were -2.24 (inactive) and 0.0325, respectively.
In the case of `C[n+]1ccc2ccc(O)cc2c1`, the z-score in assay [1] was 0.0027; in assay [2], -1.06 (inactive); in assay [3] it was 0.242 (inactive); in [5] it was -0.131 (inactive); in assay [6], 0.582 (inactive); in [7] it was 0.0452 (inactive). Also, the z-score is -0.0896 (inactive) in assay [8] and -0.654 in [9]. For the same compound, the values for the composite z-score in assay [4] and in assay [10] were -0.843 (inactive) and 0.473, respectively.
